# Pol beta inh = DNA polymerase beta (human) inhibition; P06746; Pol beta primer extension/strand displacement, fluorescence kinetic; Potency, µM (titrated, usually from 114 µM), without a hit: at the top dose activity change, negative = inhibition, most hits filed as inhibitors; 1.3% of 340,000 active; AID 485314; also: potency is read from the fitted curve at half-maximal effect; % is scaled to controls: 0 for no effect and ±100 for the full control effect
#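 Kinetic readout of DNA synthesis with strand displacement by Pol beta. Compound and 10 nM enzyme sit 15 min at room temperature; 50 nM substrate starts the reaction, read immediately and at 10 min.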
# Pol eta inh = blocks human DNA polymerase eta activity | Q9Y253 | recombinant Pol eta, fluorescent DNA replication assay | Potency, µM (titrated, usually from 114 µM), for the others: at the highest dose activity change, negative = inhibition, hits mostly inhibitors | 1.2% of 390,000 active | AID 588591; also: potency is read from the fitted curve at half-maximal effect; % is scaled to controls: 0 for no effect and ±100 for the full control effect
#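 Pol eta (10 nM) was preincubated with compounds for 15 min at room temperature, after which fluorescent replication substrate (50 nM final) was added to start the reaction. Fluorescence was read kinetically at 0 and 10 min.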
# Pol iota inh = DNA polymerase iota (human) inhibition | Q9UNA4 | Potency, µM (doses to about 115 µM), for inactives: at the top dose activity, negative = inhibition, most hits filed as inhibitors | Pol iota fluorescent replication assay, 10 min | 1% of 390,000 active; also: potency is read from the fitted curve at half-maximal effect
# Target sequence (Q9UNA4 whole entry, looked up): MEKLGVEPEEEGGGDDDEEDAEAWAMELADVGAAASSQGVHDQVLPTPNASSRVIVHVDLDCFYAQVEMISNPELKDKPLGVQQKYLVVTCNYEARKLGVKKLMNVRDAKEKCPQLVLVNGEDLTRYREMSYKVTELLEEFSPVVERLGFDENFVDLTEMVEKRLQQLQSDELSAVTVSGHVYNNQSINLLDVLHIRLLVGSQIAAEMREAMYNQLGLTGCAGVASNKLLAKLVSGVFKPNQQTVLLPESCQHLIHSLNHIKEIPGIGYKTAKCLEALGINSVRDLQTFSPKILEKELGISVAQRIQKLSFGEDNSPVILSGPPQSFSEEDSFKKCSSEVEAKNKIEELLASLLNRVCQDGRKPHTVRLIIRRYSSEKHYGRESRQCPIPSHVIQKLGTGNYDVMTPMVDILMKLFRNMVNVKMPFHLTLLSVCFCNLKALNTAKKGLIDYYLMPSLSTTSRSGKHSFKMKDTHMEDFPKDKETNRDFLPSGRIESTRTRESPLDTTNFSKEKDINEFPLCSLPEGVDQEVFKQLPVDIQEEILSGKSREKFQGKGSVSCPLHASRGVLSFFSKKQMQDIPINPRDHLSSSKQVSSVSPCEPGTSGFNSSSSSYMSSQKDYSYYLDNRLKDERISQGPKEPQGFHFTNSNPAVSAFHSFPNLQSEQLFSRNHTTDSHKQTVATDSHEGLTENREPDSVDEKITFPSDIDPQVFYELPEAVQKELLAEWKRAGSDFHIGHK
#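 Fluorescent replication assay read twice, at 0 min and 10 min after adding 50 nM (final) substrate. Enzyme (10 nM) and compounds were first incubated 15 min at room temperature; enzyme-free buffer wells were negative controls.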
# POLK inh = DNA polymerase kappa (human) inhibition. Q9UBT6. purified Pol kappa, fluorescent DNA synthesis assay, 10 min. Potency, µM (top dose mostly 107 µM), for the others: at the top dose activity, negative = inhibition, usual class: inhibitors. 0.53% of 400,000 active. AID 588579; also: potency is read from the fitted curve at half-maximal effect; % is scaled to controls: 0 for no effect and ±100 for the full control effect
#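 Kinetic fluorescence screen: compound preincubated 15 min RT with 10 nM enzyme; 50 nM substrate (final) initiates; reads at 0/10 min.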
# PI5P4Ka inh = blocks human PI5P4K alpha kinase activity | PI5P4Kalpha enzyme, ADP-Glo luminescence, 60 min; hits give low values | max response, % | 1.2% of 330,000 active; active = max response of -50% or lower; inconclusive = between -30% and -50%; inactive = -30% or higher; also: value at the top dose of about 77 µM; % is scaled to controls: 0 for no effect and ±100 for the full control effect
#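 Human PI5P4Kalpha with substrate in 0.038 M HEPES pH 7.4, 0.28 mM EGTA, 0.1% CHAPS, 5% DMSO; reaction started with 5 microM ATP (final), 60 min at room temperature. ADP formed read by ADP-Glo luminescence.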
# WRN inhibitor = blocks human WRN helicase; Q14191; WRN helicase unwinding, fluorescent forked duplex, kinetic; Potency, µM (highest dose often 114 µM), inactives show at the top dose activity change, negative = inhibition, usual class: inhibitors; 0.46% of 360,000 active; AID 651768; also: potency is read from the fitted curve at half-maximal effect; % is scaled to controls: 0 for no effect and ±100 for the full control effect; nearly all actives have a fitted effect of over 55% in size
#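 WRN at 20 nM final preincubated with compound 15 min at room temperature; reaction started with 100 nM fluorophore/quencher forked duplex oligonucleotide and 2 mM ATP final. Unwinding followed kinetically by red fluorescence (ex 525, em 598 nm).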
# The depositor's hits bear a star; ? = inconclusive; . = not tested or not shown; [ ] = dose if it differs, or a comment. This is a sample that favours compounds with a hit; in the whole collection about 2.8% have one here. Unless noted, calls follow the shape of the dose curve; as a rule, active = well fitted curve in the direction sought with a large enough effect; inconclusive = small, poorly fitted or top-dose-only effect, or another doubt; inactive = no such curve, though single readings can be large; an effect the other way counts as inactive or inconclusive.
SMILES,Pol beta inh,Pol eta inh,Pol iota inh,POLK inh,PI5P4Ka inh,WRN inhibitor
Cc1ccncc1C(=O)O,.,.,.,15%[60.1 µM],.,.
Cc1ncc(CO)c(CNc2ccc(-c3nc4ccccc4[nH]3)cc2)c1O,15%,-7%,-8%,-11%,-1,-5%
Cc1cc(-c2ccc(N=Nc3c(S(=O)(=O)O)cc4cc(S(=O)(=O)O)cc(N)c4c3O)c(C)c2)ccc1N=Nc1c(S(=O)(=O)O)cc2cc(S(=O)(=O)O)cc(N)c2c1O,.,.,.,0.89µM*,.,.
CN1CCc2nc3ccccc3c(C(=O)OCC(=O)N(CCC#N)c3ccccc3)c2C1,-1%,-11%,33%,-2%,-18,3%
COc1ccccc1CNC(=O)CSc1ccsc1[N+](=O)[O-],?,-5%,?,-16%,?,-7%
Cc1cc(C)c2nc(-c3ccccn3)cc(C(=O)Nc3ccc(S(=O)(=O)Nc4cc(C)on4)cc3)c2c1,50µM*,28µM*,?,?,.,56µM*
Cc1cc(NC(=O)c2ccc([N+](=O)[O-])o2)ccc1NC(=O)c1ccco1,?,?,?,-27%,?,-9%
O=C(CSc1nc(NS(=O)(=O)c2ccccc2)cc(=O)[nH]1)Nc1ccc(Cl)cc1,20µM*,-19%,16µM*,45µM*,?,?
CC(=O)C1(O)Cc2c(O)c3c(c(O)c2C(OC2CC(N)C(O)C(C)O2)C1)C(=O)c1c(O)cccc1C3=O (stereo unspecified),.,.,?,7.1µM*,.,.
Cc1ccccc1CSCC(=O)NC(=O)NCc1ccco1,11µM*,?,32µM*,?,.,?
O=c1cc2nc(-c3cccs3)nc(SCCOc3ccc(Cl)cc3)n2[nH]1,?,9%,?,-26%,.,.
O=C(COC(=O)/C=C/c1ccc(Br)o1)Nc1ccccc1F,25µM*,.,.,.,.,.
CCOC(=O)C1CCN(C(=O)COC(=O)c2ccc([N+](=O)[O-])o2)CC1,.,79µM*,50µM*,-4%,-4,16%
CCCc1[nH][nH]c(=O)c1C(c1ccc(Br)cc1)C(C#N)C#N (stereo unspecified),-29%,-13%,13%,-8%,.,-22%
N#CC(C#N)=Cc1ccc(-c2ccc(S(=O)(=O)N=C(N)N)cc2)o1,7%,20µM*,?,-19%,?,-42%
CCOC(=O)c1ccc(NC(=O)C2CC(O)CN2S(=O)(=O)c2ccc(C)cc2)cc1 (stereo unspecified),.,-1%,4%,1%,-3,5%
N=C(N)c1ccc(/C=C/c2ccc(C(=N)N)cc2O)cc1,8.9µM*,-6%,35µM*,?,-19,.
Nc1ncc(S(=O)(=O)NCc2cccc(Cl)c2)cn1,12%,-15%,22%,-3%[60.1 µM],.,.
Cc1[nH]c2ccccc2c1/C=C/c1nc2ccccc2c(=O)[nH]1,-1%,-18%,?,-16%,-63*,-35%
COc1ccccc1NC(=O)CSC1=Nc2ccccc2C2=NC(Cc3ccccc3)C(=O)N12 (stereo unspecified),16%,-15%,21%,-5%[60.1 µM],.,.
Cc1cc(C)c2c(c1)C(=O)/C(=C/c1ccc(C(=O)O)cc1)CC2,57%,?,?,-12%,-3,-10%
CCc1nnc(N/N=C/c2ccc(O)c(OC)c2)n1N,18%,3%,8.9µM*,-6%,0,1%[11.6 µM]

# Bioassay records as filed in PubChem BioAssay.
